# Assay outcomes from PubChem.
# HT1080 IDH1KD tx = toxicity to HT-1080 IDH1 knockdown cells (counter line) | HT-1080 IDH1 knockdown viability, ATP luminescence, 48 h | Potency, µM (titrated, usually from 46.1 µM), usual class: cytotoxic | hit rate 2% among 360,000 | AID 686971
#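 In this qHTS, HT-1080 cells depleted of IDH1 are exposed for 48 h at 37 °C to compound titrations. Toxicity is scored from CellTiter-Glo luminescence, with DMSO as full viability and medium alone as none.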
# IL-1B inflam inh = inflammasome signaling inhibition, IL-1 beta readout. THP-1 LPS/ATP IL-1B secretion, AlphaLISA, 16 h; hits give low values. hit rate 4.7% among 360,000. activity change, % at 57.5 µM; in the data active = activity change below about -50%; inconclusive = mostly about -30% to -49%
#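 THP-1 cells pretreated 1 hr with compounds (up to 57.5 uM final), then stimulated with LPS (250 ng/mL final) plus ATP (1.25 mM final); secreted IL-1B measured by AlphaLISA after 16 hr, decreased signal indicating inhibition.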
# TDP1 cell noCPT = qHTS for Inhibitors of human tyrosyl-DNA phosphodiesterase 1 (TDP1): qHTS in cells in absence of CPT | Potency, µM (series often up to 46.2 µM), usual class: inhibitors | hit rate 15% among 420,000 | DT40 Tdp1-/- hTDP1 cells, no CPT, ATP luminescence, 48 h; note: nearly all actives have a fitted effect of over 55% in size
#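 Seeded 400 DT40-hTDP1 cells/well (vehicle DMSO, no 20 nM CPT); pinned compounds; ≥48 hr at 37 °C; CellTiter-Glo luminescence as viability measure.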
# DT40 TDP1 CPT = DT40-hTDP1 cell growth loss with CPT | chicken DT40 Tdp1-/-;hTDP1 cells + 20 nM CPT, ATP luminescence, 48 h | Potency, µM (titrated, usually from 46.2 µM), most hits filed as inhibitors | hit rate 12% among 420,000 | AID 686979; note: nearly all actives have a fitted effect of over 55% in size
#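 Cell growth measured by CellTiter-Glo luminescence after a minimum 48 h, 37 C compound exposure with 20 nM CPT in Tdp1-knockout DT40 cells stably expressing hTDP1, seeded 400/well; qHTS titration format.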
# HT1080-NT tox = kills 2HG-producing HT-1080-NT fibrosarcoma cells | HT-1080-NT fibrosarcoma viability, CellTiter-Glo ATP luminescence, 48 h | Potency, µM (doses to about 46.1 µM), actives largely listed as cytotoxic | hit rate 1.6% among 360,000 | AID 686970;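 note: NT is the 2HG producing partner of a matched IDH1 knockdown line; nearly all actives have a fitted effect of over 55% in size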
#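 HT-1080-NT fibrosarcoma cells (2HG-overproducing), 750 cells/well in RPMI with 5% FBS, dosed after 2 h and incubated 48 h at 37C. CellTiter-Glo luminescence normalized to DMSO and no-cell wells; concentration-response curves fitted and classed.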
# uPA generation = blocks generation of uPA at the cell surface | Potency, µM (highest dose often 38.3 µM), most hits filed as inhibitors | hit rate 0.31% among 330,000 | cell surface uPA generation assay, qHTS; active = well fitted inhibition curve with a large enough effect; inconclusive = small, poorly fitted or top-dose-only effect; inactive = no such curve, though single readings can be large or run the other way; tested in mouse RAW 264.7 cells; note: nearly all actives have a fitted effect of over 55% in size
# Hits are given with their value; . = inactive; ? = inconclusive; / = not tested or not shown; [ ] = remark or other dose. The list is not random: actives were taken first. Their share in the collection is about 19%. Unless noted, calls come from the whole dose curve; as a rule, active = well fitted curve in the direction sought with a large enough effect; inconclusive = small, poorly fitted or top-dose-only effect, or another doubt; inactive = no such curve, though single readings can be large; an effect the other way counts as inactive or inconclusive.
SMILES,HT1080 IDH1KD tx,IL-1B inflam inh,TDP1 cell noCPT,DT40 TDP1 CPT,HT1080-NT tox,uPA generation
CCN(CC)S(=O)(=O)c1ccc2c(c1)N(CC(=O)NCCCN1CCN(c3ccc(OC)cc3)CC1)C(=O)CO2,/,/,?,.,/,/
COc1ccc(NC(=O)[C@@H]2CC=C[C@@H]3CCN(Cc4ccc(Cl)c(Cl)c4)C(=O)[C@@H]32)cc1,?,?,?,?,.,.
Cc1ccccc1C(=O)N(C)Cc1ccccc1,.,.,?,.,.,/
Cc1ccc(C(C)C)c(OCC(=O)Nc2ccccc2N2CCN(C)CC2)c1,?,-59,15µM,?,?,.
COc1ccc2[nH]cc(CCNc3cc(-c4cccc(C#N)c4)ncn3)c2c1,/,/,?,20.6µM,/,/
CCCc1cc(=O)oc2c(C)c(OCC(=O)NC3CCN(Cc4ccccc4)CC3)ccc12,.,.,?,18µM,.,.
Cc1ccc(NC(=O)c2ccc([N+](=O)[O-])s2)cc1S(=O)(=O)N1CCOCC1,21µM,.,16µM,16µM,?,.
O=C(Nc1ccccc1)N1CCC(c2nc(-c3ccc(S(=O)(=O)N4CCOCC4)cc3)no2)CC1,7.9µM,.,3.3µM,4.1µM,10µM,/
COC(=O)N(C)C[C@H]1OCc2cn(nn2)CCCC(=O)N([C@@H](C)CO)C[C@@H]1C,.,.,.,.,.,/
CC(C)(C)CCN1CCC(CN2CCNC2=S)CC1,.,.,.,.,.,/
Cc1ccc(NC(=O)Cn2c(=O)c3ccccc3n3nncc23)cc1,/,/,?,.,/,/
COc1ccc(NC(=O)C2CCN(S(=O)(=O)c3cccc(-c4noc(C)n4)c3)CC2)cc1OC,/,/,21µM,?,/,/
CCCCCCCCCCCCC(=O)N1CCCC[C@H]1CNC(=O)[C@@H](N)CCCCN,/,/,21.1µM,13.3µM,/,/
COc1ccccc1CN1CCCC2(CCN(S(=O)(=O)c3ccccc3)CC2)C1,/,/,.,.,/,/
Nc1[nH]c(C(=O)c2ccccc2)c(-c2ccncc2)c1C(=O)NCCc1c[nH]c2ccccc12,.,.,?,?,.,/
COc1ccc(S(=O)(=O)Nc2cccc(S(=O)(=O)N3CCCC3)c2)cc1OC,.,.,.,.,.,.
CCc1nc2ccc(C(=O)NCCc3ccccn3)cn2c1N(C)CCC(C)C,.,.,26µM,?,.,/
COc1ccc(CC(=O)N2CCOCC2)cc1OC,.,.,.,.,.,.
CC(C)NC(=O)CCCc1cn(C)c2ccccc12,.,.,.,.,.,.
CC1(C)CC(NC2C3CC4CC(C3)CC2C4)CC(C)(C)N1 (stereo not drawn),?,/,14.6µM,18.4µM,.,.
N#Cc1cc2c(=O)n3ccccc3nc2n(Cc2cccnc2)c1=O,.,.,.,.,.,.
COc1cc2c(cc1OC)C(c1ccccc1)N(C(=O)c1ccco1)CC2 (stereo not drawn),.,.,20.6µM,20.6µM,.,.
CCOC(=O)[C@]12CCCC=C1N(Cc1cccc3ccccc13)C(=O)[C@H](CC(=O)N1CCCCC1)C2,.,.,26µM,18µM,.,/
O=C(CN1CCN(Cc2ccccc2)CC1)N1CCCc2c1c(=O)oc1ccc(O)cc21,?,.,?,23µM,?,/
CC(C)c1nnc(NC(=O)c2ccc3c(c2)OCO3)s1,.,.,.,.,.,.
SMILES,HT1080 IDH1KD tx,IL-1B inflam inh,TDP1 cell noCPT,DT40 TDP1 CPT,HT1080-NT tox,uPA generation
O=C1C=C(c2ccc(-c3ccccc3)cc2)C[C@@H](c2ccc(F)cc2)C1,.,.,?,18µM,.,.
CN1\C(=C/C=C/C=C/C=[N+](C)C)C(C)(C)c2ccccc21,?,.,2.3µM,2.6µM,?,?
Fc1ccc(-n2c(-c3ccc4ccccc4n3)n[nH]c2=S)cc1,.,.,.,.,.,.
Cc1cc(C)c(NC(=O)COc2ccccc2C(=O)Nc2ccc3c(c2)oc2ccccc23)c(C)c1,.,.,.,?,.,.
CCOc1ccccc1C(=O)N(Cc1cc(OC)c(OC)c(OC)c1)c1ccccn1,/,/,?,18.4µM,/,/
COc1ccc(C(CNC(=O)c2ccc(-c3ccccc3)cc2)N(C)C)cc1OC (stereo not drawn),20.6µM,?,?,?,18.4µM,.
COCCNC(=O)c1cc(Sc2ccc(F)cc2F)nc2ccccc12,/,/,.,.,/,/
CC1(C)Cc2nc3oc4c(N(CCO)Cc5ccccc5)ncnc4c3cc2CO1,.,.,21µM,21µM,.,.
O=C(NCc1ccc(F)cc1)c1cc(C2CCCCN2C(=O)CCc2ccccc2)on1 (stereo not drawn),.,.,.,.,.,/
CCOc1cc(/C=N/O)cc(Br)c1OCc1ccc(Cl)cc1,?,-77.8,?,?,?,.
CCCn1c(=NC(=O)CCS(=O)(=O)c2ccccc2)sc2cc(S(N)(=O)=O)ccc21,.,.,21µM,21µM,.,.
Cn1c(=N)n(CC(=O)c2ccccc2)c2ccccc21,.,.,18µM,?,.,.
Cc1ccc(S(=O)(=O)N2CCN(C(=O)CN3C(=O)c4ccccc4C3=O)CC2)c(C)c1,.,.,.,.,.,.
CCOC1=C2[C@@H](CN(S(=O)(=O)c3ccc(C)cc3)[C@H]2c2cccc3ccccc23)[C@H]2C(=O)N(c3ccccc3)C(=O)[C@H]2C1,.,.,.,.,?,/
Cc1ccc(C)c(NC(=O)Cn2cc(S(=O)(=O)c3ccc(F)cc3)c(=O)c3cc(F)ccc32)c1,/,/,.,.,/,/
CCc1nn(-c2ccccc2)c2nc(-c3cccc(OC)c3)c3cc(OC)c(OC)cc3c12,/,/,.,.,/,/
O=C(Nc1ccc(N2CCCC2)cc1)c1cc(Br)ccc1Cl,?,.,4.6µM,3.7µM,?,.
CCC(Cn1nnc2ccccc2c1=O)NC(=O)Nc1ccccc1Cl (stereo not drawn),/,/,?,.,/,/
CCOC(=O)CSC1=NC(=O)/C(=C\c2ccc(OC(C)=O)cc2)S1,?,-62,2.9µM,2.6µM,?,/
Cc1ccc(CSCC(=O)N(C)CC(=O)Nc2c(Cl)cccc2Cl)cc1,.,.,?,18µM,.,.
Cc1nn(-c2ccccc2)c(C)c1CC(=O)NCC1Cc2cc(-c3cncnc3)ccc2O1 (stereo not drawn),/,/,.,.[9.04 µM],/,/
CCc1cccc(NC(=O)CSC2=Nc3ccccc3N=C(c3ccc(F)cc3)C2)c1,/,/,13µM,20.6µM,/,/
COc1cccc(CC(NC(C)=O)C(=O)NC2CCN(C(=O)c3ccc(Cl)cc3)CC2)c1OC (stereo not drawn),.,.,.,.,.,.
CCn1c2ccccc2c2cc([N+](=O)[O-])ccc21,.,.,.,.,.,.
